This is part of a sample that, as a whole, favours compounds with a hit. Of some 83,000 tested, about 20% had one in any assay.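 Interpretation: 100, growth as untreated; towards 0, rising growth inhibition; 0, no net growth; 0 to -100, cell death. Compounds scoring below 10 were considered active.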 Active and inactive are the calls of the source.
test system: MOLT-4 leukemia; assay: NCI-60 one-dose screen, 48 h (100 = growth as untreated, 0 = no growth, -100 = all killed); details: 10 µM unless noted

| Structure (SMILES) | growth |
| --- | --- |
| Brc1ccc(-c2n(Cc3ccc4ccccc4c3)c(-c3ccccc3)c(-c3ccccc3)[n+]2Cc2ccc3ccccc3c2)cc1 | -5.89% (active) |
| O=C1CCCc2cc(OCC(=O)N3CCCCC3)ccc2N1 | 102% (inactive) |
| COc1cc2c3c(n(CCCN4CCC[C@@H]4CO)c(=O)c2cc1OC)-c1cc2c(cc1C3=O)OCO2 | 5.36% (active) |
| CC(=O)c1c(N)c(C#N)cn1-c1ccc(Cl)cc1Cl | 102% (inactive) |
| Cc1ccc(C2CC(c3ccc(S(=O)(=O)NCCNc4nc(Nc5ccc(F)cc5)nc(N(C)C)n4)cc3)=Nc3c(N)nc(N)nc3N2)cc1 (stereo not drawn) | 4.77% (active) |
| Cc1ccc(C(=O)C(c2c[nH]c3ccccc23)c2c[nH]c3ccccc23)cc1 | 5.7% (active) |
| COc1cc(-c2nc3ccc(C)cc3[nH]2)ccc1OCc1nnc(-c2ccc(Br)cc2)o1 | 25% (inactive) |
| Cc1ccc(-c2nc(C#N)c(S(=O)(=O)N3CCN(S(=O)(=O)c4ccc(Cl)cc4)CC3)o2)cc1 | 75.7% (inactive) |
| CCOC(=O)C1=C(N)N(c2ccccc2)C2=C(C(=O)CC(C)(C)C2)C1c1ccccc1Cl (stereo not drawn) | 25.8% (inactive) |
| Cc1ccc(C(=O)NN2C(=O)/C(=C/C=C/c3ccc([N+](=O)[O-])o3)SC2=S)cc1 | 9.73% (active) |
| CCCS(=O)(=O)N1CCCC(C(=O)Nc2nc3ccc(NC(=O)c4ccc(F)c(OC)c4F)cc3s2)C1 (stereo not drawn) | 0.124% (active) |
| O=C1CC(Sc2n[nH]c(-c3ccncc3)n2)C(=O)N1c1ccc(Br)cc1 (stereo not drawn) | 115% (inactive) |
| COc1ccc(/C=C/c2nc3ccccc3n3c(-c4ccc(Cl)cc4)nnc23)cc1 | 72.6% (inactive) |
| CC1(C)CC[C@]2(C(=O)O)CC[C@]3(C)C(=CCC4[C@@]5(C)C[C@@H](O)[C@@H]6OC(c7ccccc7Br)OC[C@@]6(C)C5CC[C@]43C)C2C1 (stereo partly drawn) | 10.5% (inactive) |
| CC(=O)OCC1OC(OC2C(COC(C)=O)OC(n3cc(COc4ccc5ccc(=O)oc5c4)nn3)C(OC(C)=O)C2OC(C)=O)C(OC(C)=O)C(OC(C)=O)C1OC(C)=O (stereo not drawn) | 97% (inactive) |
| O=C(c1ccccc1)C(c1c[nH]c2ccccc12)c1c[nH]c2ccccc12 | 16.5% (inactive) |
| N=C1N=C(SCc2nc3ccccc3[nH]2)NC(=O)/C1=C/c1ccc(Cl)cc1 | 99.5% (inactive) |
| Cn1cc(-c2cc3nc(-c4c[nH]c5ccc(Cl)cc45)cc(N)n3n2)c2ccccc21 | -36.1% (active) |
| COc1ccc(C2CC(c3ccc(S(=O)(=O)NCCNc4nc(Nc5ccc(F)cc5)nc(N(C)C)n4)cc3)=Nc3c(N)nc(N)nc3N2)cc1 (stereo not drawn) | 20.6% (inactive) |
| O=C(Nc1ccccc1)N1CCN(c2cc(-c3cn(-c4ccccc4)nc3-c3cccc(O)c3)ccn2)CC1 | 33% (inactive) |
| CCS(=O)(=O)N1CCCC(C(=O)Nc2nc3ccc(NC(=O)c4ccc(F)c(OC)c4F)cc3s2)C1 (stereo not drawn) | 9.19% (active) |
| COc1ccc(CCC2c3c(cc4c(c3OC)OCO4)CCN2C)cc1 (stereo not drawn) | -4.81% (active) |
| Nc1nc(-c2ccccc2)c(N=Nc2ccc([N+](=O)[O-])cc2Cl)s1 | 79% (inactive) |
| CN(C)c1nc(NCCNS(=O)(=O)c2ccc(C3=Nc4c(N)nc(N)nc4NC(c4ccccc4)C3)cc2)nc(Nc2ccc(F)cc2)n1 (stereo not drawn) | 2.62% (active) |
| Cn1cc(-c2cc(N)n3nc(-c4cn(C)c5ccccc45)cc3n2)c2cc(Br)ccc21 | -0.0957% (active) |
| COc1cc2c(c(OC)c1OC)C(=O)CC(c1cccc(NC(=O)c3cc(NC(=O)[C@H](C)N)ccc3Cl)c1)O2 (stereo partly drawn) | 8.42% (active) |
| C#CCOc1cc(N(CC)CC)ccc1C(C(=O)NC(C)(C)C)N(C(=O)C1CCc2cc(F)ccc2O1)c1cc(C)cc(C)c1 (stereo not drawn) | 16% (inactive) |
| Cc1ccc(C2=NN(c3nc(-c4cc5ccccc5oc4=O)cs3)C(c3ccc(C)cc3)C2)cc1 (stereo not drawn) | 98.5% (inactive) |
